# Laboratory results reported in PubChem BioAssay AID618 (Sanford-Burnham Center for Chemical Genomics, 2007).
# Among all 87,000 compounds or so, about 540 (0.62%) were called active. How the calls were made is not given here. Only a selection was taken, and actives are over-represented in it overall. Results with a measured potency or affinity are listed apart.
# Assay: inhibitors of MT1-MMP promoter transcription, cell-based, luciferase reporter, luminescence (AID 618);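 further: actives suppress MT1-MMP promoter-driven transcription so potencies describe inhibitors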
# Conditions: MT1-MMP promoter luciferase reporter cells
row,SMILES,outcome
1,COc1ccc2nc(NC(=O)c3cc(C)oc3C)sc2c1,inactive
2,O=C(NNC(=O)c1ccccc1Br)c1ccc(SCC2CCCO2)c([N+](=O)[O-])c1 (configuration not stated),inactive
3,Cc1nn(Cc2nc(-c3cccs3)no2)c(C)c1Br,inactive
4,CCOC(=O)c1c(C)cc(=O)oc1C,inactive
5,CCN1CCN(/C=N/c2nc3c(s2)CCCC3)CC1,active
6,CN(C)c1ccc2c(c1)OC(N)=C(C#N)C2c1cccc(F)c1 (configuration not stated),active
7,Cc1ccc(NC(=O)C2CCN(C(=O)NC3CCCCC3)CC2)cc1,inactive
8,CC(=O)Nc1nnc(Cc2ccccc2)s1,inactive
9,Cc1ccc(C2/C(=C(\O)c3ccc4c(c3)OCCO4)C(=O)C(=O)N2CCCN(C)C)o1 (configuration not stated),inactive
10,CCCCOC(=O)c1ccc(NC(=O)CSc2nncn2C)cc1,active
11,c1ccc(-c2ccc(-c3cn4c(n3)CCC4)cc2)cc1,inactive
12,Cc1ccc(NC(=O)CSc2nnc(Cn3cnc4ccccc43)o2)c(C)c1,inactive
13,CCc1ccc(-c2nn[nH]n2)cc1,inactive
14,O=C(NCCCc1ccccc1)c1cnc2n(c1=O)CCS2,inactive
15,CCC1(N(C(C)=O)c2ccc(OC)cc2)C(=O)c2ccccc2C1=O,inactive
16,CC1=CC(=O)C=C(C)C1=NOS(=O)(=O)c1ccccc1,active
17,COc1ccc(Cn2nnnc2C(c2ccc(N(C)C)cc2)N2CCC(C)CC2)cc1 (configuration not stated),inactive
18,Cc1cccc(NC(=O)CCc2ccc(C)o2)c1,inactive
19,O=C(O)CN1C(=O)Nc2ccc(Br)cc2C1c1ccccc1 (configuration not stated),inactive
20,Cc1cc(C)n(-c2ccc(C(=O)OCc3nnc(-c4ccccc4)o3)cc2)n1,inactive
21,COc1ccc(OC)c(CNn2c(-c3cccc(C)c3)nc3ccccc3c2=O)c1,inactive
22,COc1ccc(OC)c(NC(=O)c2ccc(NS(=O)(=O)c3c(C)noc3C)cc2)c1,inactive
23,c1ccc(Cn2c(Nn3cnnc3)nc3ccccc32)cc1,inactive

row,SMILES,outcome
1,CC(CC(=O)O)CC(=O)Nc1ccccc1C(=O)O (configuration not stated),inactive
2,COc1ccc(-c2cc3nc(C)c(CCC(=O)NC(C)CCc4ccco4)c(C)n3n2)c(OC)c1 (configuration not stated),inactive
3,O=S(=O)(c1ccc(S(=O)(=O)N2CCCC2)cc1)N1CCCCCC1,inactive
4,COc1ccc(-c2cc(C(F)(F)F)nc(S(C)(=O)=O)n2)cc1,inactive
5,O=C(CN1CC(c2ccccc2)CC1=O)OCc1ccccc1F (configuration not stated),inactive
6,Cc1cc2nc(NC3=NCN(CCCN4CCOCC4)CN3)nc(C)c2cc1C,inactive
7,CCOC(=O)c1[nH]c2c(c1C)C(=O)CC(c1ccco1)C2 (configuration not stated),active
8,CCN(CC)c1ccc2cc(C(=O)Nc3ccccn3)c(=O)oc2c1,inactive
9,CC1(C)CC(=O)C2=C(C1)OC1=C(C(=O)CC(C)(C)C1)C2c1ccc(O)cc1O,active
10,CC1(C)CC(=O)C(C2C3=C(CC(C)(C)CC3=O)Oc3ccccc32)=C(O)C1 (configuration not stated),inactive
11,O=C(Nc1nc(-c2ccc3c(c2)OCO3)cs1)C1COc2ccccc2O1 (configuration not stated),inactive
12,Cc1sc2nc(SCC(=O)N3CCCC3)[nH]c(=O)c2c1C,inactive
13,CC1=CC(C)(C)Nc2ccc(OC(=O)c3ccco3)cc21,active
14,O=C(Cn1nnc(-c2ccc(Cl)cc2)n1)NC1CCN(Cc2ccccc2)CC1,inactive
15,COCCn1nnnc1CN1CCC(C)CC1,inactive
16,Fc1ccc2[nH]c3c(N4CCN(c5ccccc5)CC4)ncnc3c2c1,inactive
17,CCOc1ccccc1C1CC(=O)Nc2cc3c(cc21)OCO3 (configuration not stated),active
18,Cc1cc2ncn(CC(O)COC3CCCCC3)c2cc1C (configuration not stated),inactive
19,Cc1ccc(O)c(N=CC2=C(O)c3ccccc3C2=O)c1,inactive
20,O=C(c1cn(-c2ccccc2)nc1-c1ccncc1)N1CCCCC1,inactive
21,Cc1ccc(-c2noc(-c3ccccc3Br)n2)cc1,inactive
22,CCOc1cc(C(=O)N2CCc3cc(OC)c(OC)cc3C2)ccc1OC(F)F,active
23,Cc1ccc(C(C)C)c(OCCN)c1,inactive

row,SMILES,outcome
1,CCN1CCN(CCNC(=O)CS(=O)(=O)Cc2nc(-c3ccc(C)cc3)oc2C)CC1,inactive
2,COc1ccc2sc(NC(C)=O)nc2c1,inactive
3,CCCCNc1ncnc2c1cnn2-c1ccccc1,inactive
4,O=C1[C@@H]2C(c3ccccc3Cl)=NO[C@@H]2C(=O)N1Cc1ccccc1,inactive
5,CCOc1ccccc1-c1nnc(SCC(=O)Nc2ccccc2)o1,inactive
6,CC(C)Oc1ccccc1C1CC(=O)Nc2cc3c(cc21)OCCO3 (configuration not stated),inactive
7,Clc1ccc2nc(N3CCCCC3)sc2c1,inactive
8,CCOC(=O)C1C2C=CC3(CN(CCc4ccccc4)C(=O)C13)O2 (configuration not stated),inactive
9,O=C(NCCc1nc2ccccc2[nH]1)c1ccc(F)cc1,inactive
10,Cc1ccc2oc(-c3cccc(NC(=O)C4CCCO4)c3)nc2c1 (configuration not stated),inactive
11,c1ccc(CCNc2nc3ccccc3s2)cc1,inactive
12,Cc1cc(N2CCCCC2)n2ncc(-c3ccccc3)c2n1,inactive
13,CC(=O)c1ccc(Oc2cc(C)nc(-n3nc(C)cc3C)n2)cc1,active
14,Cc1cc(C(=O)Nc2nc3c(s2)CCCC3)no1,inactive
15,O=S(=O)(N1CCOCC1)n1nnc2ccccc21,inactive
16,O=C(O)CSc1nnc(-c2ccc3c(c2)OCO3)o1,inactive
17,COc1ccc(-c2noc(CCC(=O)O)n2)cc1,inactive
18,CCCOc1ccc(C(CC(=O)O)NC(=O)C23CC4CC(CC(C4)C2)C3)cc1 (configuration not stated),inactive
19,CC(C)(C)c1cc(NCCCn2ccnc2)n2ncc(-c3ccc(Cl)cc3)c2n1,inactive
20,CCCCS(=O)(=O)/C=C/[C@H]1[C@H](S(=O)(=O)CCCC)[C@H]2C=C[C@@H]1C2,inactive
21,COc1cccc(C(=O)Nc2ccc(NC(C)=O)cn2)c1,inactive
